Only some compounds are listed: those with a hit (about 10% of all), similar ones and a draw of the others.
GPT2 inh = inhibitors of human GPT2 alanine aminotransferase; Potency, µM (titrated, usually from 57.7 µM), hits mostly inhibitors; AID 1671188; 100,000 tested, 0.25% active; Recombinant GPT2, coupled pyruvate oxidase/HRP Amplex Red fluorescence; Q8TD30; also: nearly all actives have a fitted effect of over 60% in size
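GPT2 10ng/uL, a-KG 250uM, L-Ala 2mM, HEPES pH7.5 + 0.0001% Tween; 30 min RT. Then Amplex mix (PO/HRP/ThPP), 30 min RT dark, fluorescence. AOA 50uM used as positive control.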
FLuc inh = inhibitors of firefly (Photinus pyralis) luciferase; P08659; purified P. pyralis luciferase, luminescence, biochemical; Potency, µM (titrated, usually from 115 µM), usual class: inhibitors; 76,000 tested, 2.5% active; also: nearly all actives have a fitted effect of over 65% in size
Target sequence (P08659 whole entry, looked up): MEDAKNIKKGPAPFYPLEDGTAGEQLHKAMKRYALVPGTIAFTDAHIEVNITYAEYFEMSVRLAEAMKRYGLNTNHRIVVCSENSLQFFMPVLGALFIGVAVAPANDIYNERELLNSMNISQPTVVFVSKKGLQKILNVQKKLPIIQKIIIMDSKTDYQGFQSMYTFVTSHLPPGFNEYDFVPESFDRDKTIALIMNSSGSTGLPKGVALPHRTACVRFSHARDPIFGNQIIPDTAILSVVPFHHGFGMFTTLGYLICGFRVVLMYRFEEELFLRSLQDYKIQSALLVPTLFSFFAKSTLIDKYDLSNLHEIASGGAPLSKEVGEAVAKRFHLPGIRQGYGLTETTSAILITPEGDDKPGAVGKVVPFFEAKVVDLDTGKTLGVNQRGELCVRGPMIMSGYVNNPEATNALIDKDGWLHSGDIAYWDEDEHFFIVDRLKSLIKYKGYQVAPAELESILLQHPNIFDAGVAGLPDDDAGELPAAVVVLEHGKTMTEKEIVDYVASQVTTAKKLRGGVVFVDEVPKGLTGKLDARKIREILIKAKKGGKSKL
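Luminescence read by CCD imaging after purified firefly luciferase (10nM final) was added to substrate buffer holding 10uM D-luciferin and 10uM ATP, pH 7.5, pre-dosed with compound.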
3T3 cytotox = cytotoxic compounds in NIH 3T3 cells; NIH 3T3 viability, CellTiter-Glo ATP luminescence, 48-72 h; Potency, µM (series often up to 96.7 µM), hits mostly inhibitors; 94,000 tested, 4.3% active; AID 1345082; also: nearly all actives have a fitted effect of over 55% in size
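Luminescent ATP readout (CellTiter-Glo, 10 min RT) after 48 or 72 hr compound exposure of NIH 3T3 cells seeded at 400 cells/well in 1536-well format; quantitative HTS.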
NPR1 antag = blocks ANP-stimulated signaling of human Npr1 receptor | P16066 | HEK293 hNpr1 GloSensor cGMP, ANP-stimulated luminescence | Potency, µM (doses to about 46.3 µM), hits mostly inhibitors | 76,000 tested, 1.6% active; calls by dose curve; also: nearly all actives have a fitted effect of over 60% in size
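Compound pre-incubated 30 min at room temperature on GloSensor-loaded HEK293 cells stably carrying hNpr1 and the pGS-40F cGMP biosensor. Stimulation uses hNppA at 0.1 nM final; luminescence is taken at baseline and 20 min post-agonist.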
HEK cytotox = HEK 293 cell cytotoxicity; AID 1345083; HEK 293 viability, ATP luminescence (CellTiter-Glo), 48-72 h; 94,000 tested, 6.6% active; Potency, µM (doses to about 115 µM), hits mostly inhibitors; also: nearly all actives have a fitted effect of over 60% in size
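HEK 293 seeded at 250 cells/well receive compound via pintool. After 48 or 72 hr at 37 degree Celsius, 5% CO2 and 95% humidity, CellTiter-Glo is dispensed and luminescence read following 10 min at room temperature.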
Of the large screens only hits and unclear results are named; the others gave an inactive call. Unless noted, calls follow the shape of the dose curve; as a rule, active = well fitted curve in the direction sought with a large enough effect; inconclusive = small, poorly fitted or top-dose-only effect, or another doubt; inactive = no such curve, though single readings can be large; an effect the other way counts as inactive or inconclusive.

COc1ccc(-c2noc([C@@H]3Cc4nc[nH]c4CN3C(=O)CC(C)(C)CC(=O)O)n2)cc1	FLuc inh inconclusive
COc1ccc(CC(=O)N2CCCN(S(C)(=O)=O)c3ccccc32)cc1OC	none
CC(C)NC(=O)Cc1ccc(N(Cc2ccc(F)cc2)C(=O)c2ccco2)cc1	GPT2 inh inconclusive
O=C1Nc2ccccc2C12CN(CC1CCCCC1)C2	none (no result: FLuc inh, NPR1 antag)
Cc1noc(C)c1-c1cc2cc(C(C)C)oc2c(NC(C)C)n1	3T3 cytotox 79µM, HEK cytotox 89µM
COc1ccccc1C(=O)N1CCc2c(c(-c3nncn3C(C)C)nn2C)C1	none
CCN1C(=O)C2CC3(CCN(Cc4cccn4C)CC3)CN2C1=O (configuration not stated)	none
Cc1ccccc1CN1CCC2(CC1)OC(=O)N(Cc1ccc(O)cc1)C2(C)c1ccccc1 (configuration not stated)	3T3 cytotox 32µM, HEK cytotox 35µM
Fc1ccc(CNC2(Cc3cc(-c4ccccc4)on3)COC2)cc1	NPR1 antag inconclusive, HEK cytotox 89µM
N#Cc1ccc(CN2CCC3(C2)C(=O)N(c2ccccc2)c2ccccc23)cc1 (configuration not stated)	3T3 cytotox inconclusive, HEK cytotox 16µM (no result: FLuc inh, NPR1 antag)
Fc1cc(Nc2ncc(-c3ccccc3)c3c2OCC3)cc(N2CCOCC2)c1	3T3 cytotox inconclusive, HEK cytotox inconclusive
Cc1noc(-c2cn(C3CCN(C(=O)Cc4ccc(F)cc4)CC3)nn2)n1	none
CN1c2cc(C(=O)NC3CCCCCCC3)ccc2C(=O)N2CCCC21 (configuration not stated)	FLuc inh inconclusive
CN1CCN(c2ccc3ncc(Nc4ccccc4F)n3n2)CC1	GPT2 inh inconclusive, 3T3 cytotox inconclusive, HEK cytotox 112µM
Cc1ccc(-c2nnc(C3CN(C(=O)C4(c5ccccc5)CC4)CC34CCOCC4)o2)cc1 (configuration not stated)	3T3 cytotox inconclusive, HEK cytotox inconclusive
O=C(O)COc1ccc(-c2nccc3c2C(=O)N(Cc2cccc(C(F)(F)F)c2)CC(COc2ccc4cnccc4c2)O3)cc1 (configuration not stated)	3T3 cytotox inconclusive
CCOCCOC1CCN(C(=O)c2cc(-c3cccc(OC)c3)n[nH]2)CC1	GPT2 inh inconclusive, FLuc inh 25µM
COc1ccc(NC(=O)CC2=C3CCCCC3N(Cc3ccccc3)C2=O)cc1F (configuration not stated)	3T3 cytotox inconclusive, HEK cytotox inconclusive (no result: FLuc inh, NPR1 antag)
CC(C)c1ccc(CC(=O)N2CCCc3ncc(C(=O)N4CCCC[C@@H]4c4ccccc4)cc32)cc1	3T3 cytotox inconclusive, HEK cytotox inconclusive
CC(C)(C)c1cccc(CN2CCC3(CCNCC3)C2)c1O	3T3 cytotox 22µM, HEK cytotox 22µM
O=C(c1cc2ccccc2[nH]1)N1CCNc2cnc(Nc3ccccc3)nc2C1	FLuc inh inconclusive, 3T3 cytotox inconclusive, NPR1 antag inconclusive, HEK cytotox 79.4µM
COc1cc(CN2CCC3(CCNCC3)C2)cc(OC)c1OC	HEK cytotox inconclusive
O=C(Nc1cccc(C(F)(F)F)c1)c1cnc2c(c1)N(Cc1ccccc1)CCC2	3T3 cytotox 31.6µM, HEK cytotox 63.1µM
COc1ccc2[nH]c(C[C@@H]3C[C@@H](C(C)C)[C@H](CNCc4cccnc4)C=C3C)nc2n1	3T3 cytotox 89µM, HEK cytotox 63µM
CC(C)CNC(=O)c1cc(-c2ccsc2)nc2c1cnn2C	3T3 cytotox inconclusive, HEK cytotox 71µM (no result: FLuc inh, NPR1 antag)
Cc1ccsc1C(=O)NC1CCN(c2cc(-c3ccc(Cl)cc3)[nH]n2)C1 (configuration not stated)	3T3 cytotox inconclusive, HEK cytotox 50µM
CC(C)C[C@@H]1N[C@H](C(=O)NCc2ccc(F)cc2)Cc2c[nH]c3cccc1c23	3T3 cytotox 40µM, HEK cytotox 28µM
CC1Oc2ccc(NC(=O)c3cccs3)cc2CN(CCOc2ccccc2)C1=O (configuration not stated)	3T3 cytotox inconclusive, HEK cytotox 40µM
Cc1cn2nc(C(=O)N3CCC(NC(=O)c4cccc(N(C)C)c4)CC3)cc2c(=O)[nH]1	FLuc inh 35µM
COc1ccccc1-c1ccc2c(n1)CN(CC(=O)N1CCCC1)C(=O)CO2	3T3 cytotox inconclusive
C=CCC(=O)N1CCCC1C(=O)Nc1ccc(-c2cccc(OC)c2)cc1 (configuration not stated)	GPT2 inh inconclusive, FLuc inh 25.1µM, HEK cytotox inconclusive
COc1ccc(/C=C/CN2CCC(CCC(=O)Nc3ccccc3Cl)CC2)cc1	3T3 cytotox 79µM, HEK cytotox inconclusive
O=C1CCN(CC(O)Cc2ccccc2)c2ccccc2CCN1C/C=C/c1ccccc1 (configuration not stated)	GPT2 inh inconclusive, 3T3 cytotox inconclusive, HEK cytotox 22.4µM (no result: FLuc inh, NPR1 antag)
CN(c1ccccc1)c1cc(=O)c2ccnc(NCCc3ccccn3)c2o1	3T3 cytotox 25µM, HEK cytotox inconclusive
c1ccc(COC2CCN(c3nccc(-c4cccnc4)n3)CC2)nc1	3T3 cytotox inconclusive, HEK cytotox inconclusive
O=C(NCc1ccc(F)cc1F)c1noc(-c2ccc(F)cc2)n1	none
O=C1NCc2ccccc2CC12CCCCN2CC1CCCC1 (configuration not stated)	GPT2 inh inconclusive (no result: FLuc inh, NPR1 antag)
Cc1ccc(-c2noc(-c3nc(-c4ccccn4)no3)n2)cc1	FLuc inh 18µM
Cc1ccc(C(=O)N2CCC(CCn3c(C)cnc3C3CCC3)CC2)c(=O)[nH]1	none (no result: FLuc inh, NPR1 antag)
Cc1ccc(-c2cc(C(=O)N3CCN(Cc4ccccc4)CC3)c3cnn(C)c3n2)cc1	3T3 cytotox inconclusive, HEK cytotox inconclusive (no result: FLuc inh, NPR1 antag)
O=C(NC1CCCN(c2cc(-c3ccccc3)[nH]n2)C1)c1ccc2nc[nH]c2c1 (configuration not stated)	FLuc inh 32µM
Cc1cccc(CNC(=O)c2ccc3c(c2)N(C)C2CCCCN2C3=O)c1 (configuration not stated)	HEK cytotox inconclusive
C[S+](=O)([O-])Nc1cccc(Nc2ncc(-c3cccc(F)c3)c3c2OCC3)c1	3T3 cytotox 32µM, HEK cytotox inconclusive
CCCCn1c(=O)c(C(=O)NCc2ccccn2)nc2cccnc21	3T3 cytotox inconclusive (no result: FLuc inh, NPR1 antag)
O=C(c1ccc(F)cc1)N1CCC(Cc2nc(-c3cnccn3)no2)CC1	3T3 cytotox inconclusive, HEK cytotox inconclusive
O=[S+]([O-])(c1cccc(C(F)(F)F)c1)N1CCN(Cc2ccccc2-c2cccnc2)CC1	3T3 cytotox 35µM, HEK cytotox inconclusive (no result: FLuc inh, NPR1 antag)

Screens: PubChem, National Center for Advancing Translational Sciences (NCATS)
